Compound activity from PubChem.
The list is not random: actives were taken first. Their share in the collection is about 3.7%.
tim10-1 inh: inhibits growth of tim10-1 mutant yeast | S. cerevisiae tim10-1 ts strain growth, BacTiter-Glo, 24 h | inhibition, % at 20 µM | 330,000 tested, 2.2% active | AID 463190;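 active = inhibition of at least 40%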;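 also: mutant grown at 25 °C; 0% = DMSO wells with yeast and 100% = wells holding no yeast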
tim23-1 inh: growth inhibitors of tim23-1 mutant yeast; S. cerevisiae tim23-1 growth, BacTiter-Glo luminescence, 24 h; AID 463212; 330,000 tested, 1.3% active; inhibition, % at 20 µM;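 active = growth inhibition of the mutant yeast at or above 50%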;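 also: temperature-sensitive mutant grown at 25 °C; plate controls were DMSO-treated mutant yeast for no effect and medium wells lacking yeast for full effect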
PfHsp90 set2: growth inhibition of yeast expressing Plasmodium Hsp90. 310,000 tested, 0.32% active. inhibition, % at 9.4 µM. S. cerevisiae expressing PfHsp90, BacTiter-Glo ATP, 48 h; yeast lacking PDR1 and PDR3 efflux regulators;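 active = every replicate shows inhibition above about 80%, whatever the replicate mean, limit read from the data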;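 also: 0% = DMSO neutral controls and 100% = 20 µM radicicol positive controls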
NLRP3 yeast inh: inhibitors of NALP3 inflammasome in yeast. Yeast reconstituted NLRP3/ASC/caspase-1, beta-gal luminescence, 24 h. 330,000 tested, 0.39% active. AID 2825. inhibition, % at 10 µM;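 active = inhibition of 50% or more; inactive = inhibition below 50%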;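 also: plate controls were induced DMSO wells for no effect and uninduced yeast grown without galactose for full effect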
TIM10 inh: inhibits growth of TIM10 yeast strain. S. cerevisiae TIM10 strain growth, BacTiter-Glo luminescence, 24 h. inhibition, % at 10 µM. 330,000 tested, 1.4% active. AID 463195;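 active = inhibition of 40% or more at the single tested concentration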;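 also: wild-type TIM10 isogenic control strain grown at permissive 25 °C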
tim10-1 confirm: tim10-1 yeast growth inhibition, confirmed; shares compounds with tim10-1 inh; S. cerevisiae tim10-1 ts strain growth, BacTiter-Glo, 24 h; inhibition, % at 20 µM; 7,400 tested, 56% active;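 active = inhibition of yeast growth at or above a set limit in either of two repeat tests at 20 µM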;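 also: tim10-1 mutant grown at permissive 25 °C to find synthetic lethal compounds; 0% = DMSO yeast wells and 100% = medium wells without yeast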
TIM10 conf: confirmation of TIM10 yeast growth inhibitors; S. cerevisiae tim10 strain growth, BacTiter-Glo luminescence, 24 h; shares compounds with TIM10 inh; 4,600 tested, 63% active; inhibition, % at 10 µM;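 active = inhibition of yeast growth at or above a set limit in either of two replicates at 10 µM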;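 also: this counterscreen used the strain with wild-type TIM10; 0% = yeast with DMSO and 100% = medium wells lacking yeast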
tim23-1 confirm: tim23-1 yeast growth inhibition, confirmed. shares compounds with tim23-1 inh. S. cerevisiae tim23-1 growth, BacTiter-Glo luminescence, 24 h. inhibition, % at 20 µM. 4,400 tested, 83% active. AID 463218;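 active = inhibition above about 39% in either of two replicate wells at 20 µM, limit read from the data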;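 also: temperature-sensitive tim23-1 mutant grown at 25 °C; 0% = DMSO wells with yeast and 100% = medium wells without yeast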
Numbers without * were called inactive.

How did COc1ccc(-n2cccc2/C=C/[N+](=O)[O-])cc1 do in these assays?
tim10-1 inh: 62.0*; tim23-1 inh: 83.1*; PfHsp90 set2: -13.7; NLRP3 yeast inh: 7.4; TIM10 inh: 59.1*; tim10-1 confirm: 52.8*; TIM10 conf: -8.6; tim23-1 confirm: 72.7*

How did Cc1c(CNC2CCCC2)c(C(=O)O)c(C)n1Cc1ccccc1 do in these assays?
tim10-1 inh: 20.2; tim23-1 inh: 11.5; PfHsp90 set2: 5.3; NLRP3 yeast inh: 12.3; TIM10 inh: -3.3

How did Cc1cc(N)n2ncc(-c3ccc(Cl)cc3)c2n1 do in these assays?
tim10-1 inh: 52.8*; tim23-1 inh: 70.5*; PfHsp90 set2: 24.1; NLRP3 yeast inh: 27.7; TIM10 inh: 22.5; tim10-1 confirm: 40.5*; tim23-1 confirm: 20.8*

Results for COc1cccc(/C=C2\SC(=S)N(CCCC(=O)N(CCO)c3ccccc3)C2=O)c1 ?
tim10-1 inh: 43.8*; tim23-1 inh: 50.5*; PfHsp90 set2: -27.1; NLRP3 yeast inh: 16.8; TIM10 inh: 23.7; tim10-1 confirm: 29.6; tim23-1 confirm: 53.7*

Results for O=C(CCl)Nc1sccc1C(=O)c1ccccc1 ?
tim10-1 inh: 53.7*; tim23-1 inh: 59.9*; PfHsp90 set2: -11.6; NLRP3 yeast inh: -3.9; TIM10 inh: 47.5*; tim10-1 confirm: 54.7*; TIM10 conf: 51.9*; tim23-1 confirm: 49.9*

How did N/C(=N\OC(=O)C12CC3CC(CC(C3)C1)C2)c1ccccn1 do in these assays?
tim10-1 inh: 61.9*; tim23-1 inh: 51.4*; PfHsp90 set2: -9.3; NLRP3 yeast inh: 13.2; TIM10 inh: 41.3*; tim10-1 confirm: 44.3*; TIM10 conf: -15.5; tim23-1 confirm: 48.9*

What do the screens show for `CC1=CC(C)(C)N2C(=O)C(=O)c3cc(OC(=O)c4ccco4)cc1c32`?
tim10-1 inh: 51.2*; tim23-1 inh: 68.5*; PfHsp90 set2: 15.0; NLRP3 yeast inh: 7.6; TIM10 inh: 34.5; tim10-1 confirm: 36.2*; tim23-1 confirm: 1.2

What do the screens show for `Cc1ccc2cc(/C=C/C(=O)c3ccco3)c(Cl)nc2c1`?
tim10-1 inh: 54.4*; tim23-1 inh: 80.0*; NLRP3 yeast inh: 31.2; TIM10 inh: 60.9*; tim10-1 confirm: 54.0*; TIM10 conf: 61.0*; tim23-1 confirm: 65.3*

How did O=c1oc(-c2ccc(Br)o2)nc2ccccc12 do in these assays?
tim10-1 inh: 45.9*; tim23-1 inh: 53.9*; NLRP3 yeast inh: 11.7; TIM10 inh: 32.1; tim10-1 confirm: 16.1; tim23-1 confirm: 60.5*

What do the screens show for `Cc1ccc(-n2c(C)csc2=N)cc1`?
tim10-1 inh: 20.2; tim23-1 inh: 11.7; PfHsp90 set2: -2.4; NLRP3 yeast inh: 5.3; TIM10 inh: 1.4

How did COc1cccc(NC(=S)N(Cc2ccc(Cl)cc2)Cc2ccc(C(=O)O)cc2)c1 do in these assays?
tim10-1 inh: -6.8; tim23-1 inh: 8.8; PfHsp90 set2: -9.6; NLRP3 yeast inh: 22.5; TIM10 inh: 3.3

What do the screens show for `COc1ccc(NC(=S)NC(C)c2ccncc2)cc1OC` (stereo unspecified)?
tim10-1 inh: -9.5; tim23-1 inh: -4.9; PfHsp90 set2: 8.1; NLRP3 yeast inh: 6.2; TIM10 inh: -14.3

What do the screens show for `CC(C)(C)c1ccc(C(=O)NCCN2CCOCC2)cc1`?
tim10-1 inh: -4.3; tim23-1 inh: 8.9; PfHsp90 set2: 2.9; NLRP3 yeast inh: 7.0; TIM10 inh: 26.7

What do the screens show for `COc1ccc(C(=O)C[n+]2cn(C(F)F)c3ccccc32)c(F)c1`?
tim10-1 inh: 52.7*; tim23-1 inh: 57.8*; NLRP3 yeast inh: -16.1; TIM10 inh: 63.0*; tim10-1 confirm: 49.9*; TIM10 conf: 31.1*; tim23-1 confirm: 43.3*

Results for COc1ccc(C)cc1S(=O)(=O)Nc1cccc(-c2ccc(N3CCCCCC3)nn2)c1 ?
tim10-1 inh: 25.1; tim23-1 inh: 20.8; PfHsp90 set2: -27.6; NLRP3 yeast inh: 6.9; TIM10 inh: 17.9

Results for CCOC(=O)c1cnc2ccc(OC)cc2c1NCCN1CCOCC1 ?
tim10-1 inh: 1.5; tim23-1 inh: 3.2; PfHsp90 set2: 3.7; NLRP3 yeast inh: 8.6; TIM10 inh: 4.9

What do the screens show for `COc1ccc(C(=O)NCC(=O)OCC(=O)NC23CC4CC(CC(C4)C2)C3)cc1`?
tim10-1 inh: 19.0; tim23-1 inh: 31.3; PfHsp90 set2: -5.5; NLRP3 yeast inh: 18.3; TIM10 inh: 18.9

How did CCC(=O)NC(c1ccc(Cl)cc1Cl)c1ccc2cccnc2c1O (stereo unspecified) do in these assays?
tim10-1 inh: 47.7*; tim23-1 inh: 61.2*; PfHsp90 set2: 110.9*; NLRP3 yeast inh: 9.7; TIM10 inh: 6.4; tim10-1 confirm: 24.7; tim23-1 confirm: 51.8*

What do the screens show for `O=C(Cn1ncc2c1-c1ccccc1OC2)Nc1ccc(S(=O)(=O)N2CCCCC2)cc1`?
tim10-1 inh: 22.9; tim23-1 inh: 20.9; PfHsp90 set2: -4.5; NLRP3 yeast inh: 12.4; TIM10 inh: 8.8

How did Cc1nnc(SCC(=O)NC2CCCCCC2)n1C do in these assays?
tim10-1 inh: -4.2; tim23-1 inh: -1.1; PfHsp90 set2: -7.9; NLRP3 yeast inh: 6.2; TIM10 inh: 7.0

How did O=C(NCCCc1ccccc1)Nc1cccc(Cl)c1 do in these assays?
tim10-1 inh: 44.3*; tim23-1 inh: 56.5*; PfHsp90 set2: 5.8; NLRP3 yeast inh: 27.1; TIM10 inh: 45.9*; tim10-1 confirm: 23.9; TIM10 conf: -11.2; tim23-1 confirm: 65.6*

How did O=C(/C(=C/c1ccc(Cl)cc1)c1nc2ccccc2[nH]1)c1cccs1 do in these assays?
tim10-1 inh: 55.9*; tim23-1 inh: 50.6*; NLRP3 yeast inh: 49.7; TIM10 inh: 70.2*; tim10-1 confirm: 38.7*; TIM10 conf: 70.7*; tim23-1 confirm: -31.2

What do the screens show for `COCCNC(=S)N1CCCN(c2nc3cc(C)ccc3cc2C#N)CC1`?
tim10-1 inh: 14.4; tim23-1 inh: 6.0; PfHsp90 set2: -10.2; NLRP3 yeast inh: 15.8; TIM10 inh: 1.3

Results for Nc1nonc1-n1nnc(C(=O)N/N=C/c2cc(Br)ccc2O)c1CNc1ccccc1 ?
tim10-1 inh: 61.3*; tim23-1 inh: 50.5*; PfHsp90 set2: 40.4; NLRP3 yeast inh: 13.0; TIM10 inh: 48.5*; tim10-1 confirm: -6.3; TIM10 conf: 53.8*; tim23-1 confirm: 54.0*

Results for O=C(Nc1ccccc1N1CCOCC1)c1cc(-c2ccncc2)nc2ccccc12 ?
tim10-1 inh: 34.6; tim23-1 inh: 31.0; PfHsp90 set2: 4.4; NLRP3 yeast inh: 16.3; TIM10 inh: 19.1
